Only some compounds are listed: those with a hit (about 18% of all), similar ones and a draw of the others.
TDP1 cell CPT: DT40-hTDP1 cell growth loss with CPT. chicken DT40 Tdp1-/-;hTDP1 cells + 20 nM CPT, ATP luminescence, 48 h. 420,000 compounds, 12% hits. AID 686979. Potency, µM (highest dose often 46.2 µM), usual class: inhibitors; also: nearly all actives have a fitted effect of over 55% in size
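Chicken DT40 Tdp1-/- cells stably complemented with human TDP1 were seeded at 400 cells/well in medium containing 20 nM camptothecin, exposed to pin-transferred compounds, and grown at 37 °C for at least 48 hr. Viability was read as ATP luminescence.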
PLK1 PBD inh: blocks phosphopeptide binding to human PLK1 polo-box domain; P53350; Plk1 PBD binding of FITC phosphopeptide, fluorescence polarization; Potency, µM, hits mostly inhibitors; 360,000 compounds, 2.8% hits; AID 720504; also: series mostly up to about 57 µM; nearly all actives have a fitted effect of over 65% in size
KAT2A inh: blocks human GCN5L2 histone acetyltransferase. Potency, µM (highest dose often 58.9 µM), usual class: inhibitors. Q92830. GCN5L2 HAT assay, ThioGlo1 CoA-SH fluorescence. 390,000 compounds, 0.21% hits. AID 504327
Target sequence (Q92830 whole entry, looked up): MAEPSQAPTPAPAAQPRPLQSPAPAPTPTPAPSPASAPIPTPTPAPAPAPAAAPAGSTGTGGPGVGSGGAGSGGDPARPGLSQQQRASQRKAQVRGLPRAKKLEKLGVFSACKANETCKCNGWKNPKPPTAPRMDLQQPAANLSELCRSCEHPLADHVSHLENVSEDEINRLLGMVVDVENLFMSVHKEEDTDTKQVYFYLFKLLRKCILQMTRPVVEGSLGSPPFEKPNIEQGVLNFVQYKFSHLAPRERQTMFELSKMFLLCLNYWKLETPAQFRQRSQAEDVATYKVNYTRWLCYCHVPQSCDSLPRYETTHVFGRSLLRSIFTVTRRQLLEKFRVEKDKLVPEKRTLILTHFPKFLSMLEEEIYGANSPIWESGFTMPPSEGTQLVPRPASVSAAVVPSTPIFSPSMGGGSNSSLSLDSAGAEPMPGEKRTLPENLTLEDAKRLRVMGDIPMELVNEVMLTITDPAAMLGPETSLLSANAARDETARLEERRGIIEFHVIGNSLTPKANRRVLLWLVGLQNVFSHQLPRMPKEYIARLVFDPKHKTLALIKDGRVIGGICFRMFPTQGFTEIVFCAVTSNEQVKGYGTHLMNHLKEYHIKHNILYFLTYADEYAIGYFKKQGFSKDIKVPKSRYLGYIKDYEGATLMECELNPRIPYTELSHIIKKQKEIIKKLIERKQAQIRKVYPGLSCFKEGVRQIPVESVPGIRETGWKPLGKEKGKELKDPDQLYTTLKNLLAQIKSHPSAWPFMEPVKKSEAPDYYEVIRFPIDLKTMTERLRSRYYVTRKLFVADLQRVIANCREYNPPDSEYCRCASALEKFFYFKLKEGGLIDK
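Preincubate 20nM GCN5L2 with compound 15 min, RT → add 50uM ThioGlo1 + 75uM H3(1-25) + 70uM acetyl-CoA → read fluorescence 0 and 20 min. Primary qHTS; fluorescent artifacts likely.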
VDR inh: vitamin D3 receptor (human) inhibition; P11473; VDR-SRC2-3 peptide fluorescence polarization, 2 h; Potency, µM, usual class: inhibitors; 400,000 compounds, 0.93% hits; AID 504847
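After 23 nl compound addition and a short centrifugation, plates sat for 2 hours at ambient temperature; polarization of fluorescence then indicated loss of VDR binding to peptide SRC2-3.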
TDP1 inh: inhibitors of human tyrosyl-DNA phosphodiesterase TDP1. Q9NUW8. recombinant TDP1, AlphaScreen DNA substrate cleavage. Potency, µM (series often up to 130 µM), actives largely listed as inhibitors. 350,000 compounds, 0.28% hits. AID 485290; also: nearly all actives have a fitted effect of over 40% in size
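Steps: enzyme plus compound, 15 min RT; add biotin/phosphotyrosine-FITC oligonucleotide (15 nM final), react 5 min; add donor/acceptor beads (10 ug/ml final), 10 min; read AlphaScreen. Tdp1 at 1 nM final.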
DT40 TDP1 no CPT: qHTS for Inhibitors of human tyrosyl-DNA phosphodiesterase 1 (TDP1): qHTS in cells in absence of CPT; 420,000 compounds, 15% hits; DT40 Tdp1-/- hTDP1 cells, no CPT, ATP luminescence, 48 h; Potency, µM (highest dose often 46.2 µM), most hits filed as inhibitors; also: nearly all actives have a fitted effect of over 55% in size
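Stably hTDP1-transfected Tdp1-null chicken DT40 cells were treated with library compounds minus camptothecin and grown for at least 48 hr at 37 °C, after which cellular ATP was quantified by luminescence.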
Numbers stand for hits; - = inactive; ? = inconclusive; . = no result given; ! = not active in a repeat; [ ] = another dose, or the depositor's remark. Calls follow the shape of the dose curve; as a rule, active = well fitted curve in the direction sought with a large enough effect; inconclusive = small, poorly fitted or top-dose-only effect, or another doubt; inactive = no such curve, though single readings can be large; an effect the other way counts as inactive or inconclusive.

SMILES	TDP1 cell CPT	PLK1 PBD inh	KAT2A inh	VDR inh	TDP1 inh	DT40 TDP1 no CPT
O=C(c1ccc2c(c1)N(Cc1ccccc1F)C(=O)c1ccccc1S2(=O)=O)N1CCCC1	?	-	-	-	-	23µM
Cc1ccc(-c2nnc(-n3ncc(C#N)c3N)c3ccccc23)cc1C	-	-	-	-	-	-
CCn1c(CN2CCN(C(c3ccccc3)c3ccccc3)CC2)nc2c1c(=O)n(C)c(=O)n2C	?	-	-	-	.	?
Cc1c(C(=O)NCC(C)(C)CN(C)C)cnn1-c1nccc(-c2ccccc2F)n1	-	.	.	.	.	-
C#CCN1C=C(C(=O)OCC)C(C)N(Cc2ccccc2I)S1(=O)=O (configuration not stated)	13µM	-	-	-	-	8.2µM
CCCCCCc1ccc(N2C[C@H](CCCCC)[C@@H](CC(=O)NCc3ccccc3)C2=O)cc1	14µM	-	-	-	.	18µM
Cc1ccc(N=Nc2ccc3ccccc3c2O)cc1	?	?	-	-	.	?
C(=NNc1ccc2ccccc2n1)c1ccccn1	1.6µM	-	.	.	.	1µM
CCOC(=O)N/N=C/c1ccccc1-c1cc(OC)ccc1OC	.	.	.	-	-	.
Cc1ccc(SCC(=O)Nc2ccc3oc(-c4cccc(Cl)c4)nc3c2)cc1	?	.	-	-	-	20.6µM
O=[N+]([O-])c1ccc2nc(C(O)C(O)c3nc4ccc([N+](=O)[O-])cc4[nH]3)[nH]c2c1 (configuration not stated)	-	-	?	-	.	-
Cc1cccc(OCC(=O)N2CCN(C(=O)COc3ccc(Cl)cc3)CC2)c1	?	-	-	-	.	?
Cc1cc(N/N=C/c2cccc(F)c2)nc(NCc2ccccc2)n1	?	-	-	-	-	13µM
O=C(C1CCCN(c2ncnc3c2nc2n3CCCCC2)C1)N1CCN(c2ccccc2)CC1 (configuration not stated)	?	-	-	-	-	2.06µM
CC1(C(=O)NCc2ccccc2)Cc2c(-c3cccc(C(N)=O)c3)ccnc2O1 (configuration not stated)	3.26µM	-	.	.	.	2.31µM
COc1ccccc1N(CC(=O)N1CCN(c2ccc(F)cc2)CC1)S(=O)(=O)c1ccc(C)cc1	26µM	-	-	-	-	18µM
Cc1noc(C)c1-c1cncnc1NCc1ccccc1	?	.	-	?	.	?
COC(=O)C(NC(=O)c1ccccc1)=C(C)C	18µM	3.4µM	-	-	-	?
CCc1ccc(OCC(=O)N2CCN(c3ccccn3)CC2)c(Br)c1	13µM	-	-	-	-	?
Cc1nc(CN2CCN(C(=O)c3ccc(C(C)(C)C)cc3)CC2)cs1	?	-	-	-	-	10µM
COc1ccc(NS(=O)(=O)c2cc(N/C(=N\S(=O)(=O)c3ccccc3)c3ccc(F)cc3)ccc2Cl)cc1	?	-	-	-	-	?
Cc1ccccc1COC[C@H](CC(C)C)N1CCN(C(=O)c2cccc(C(F)(F)F)c2)CCC1=O	16.4µM	-	-	-	-	13µM
CC(=O)Nc1ccc(N=Nc2ccc(O)cc2)cc1	14.6µM	-	-	-	-	?
CC(=O)N(O)[C@@H]1c2cc(C#N)ccc2OC(C)(C)[C@H]1O	.	.	.	.	-	.
CCCn1nc(C(=O)Nc2nc3ccccc3[nH]2)c2ccccc2c1=O	?	-	-	-	-	16µM
SMILES	TDP1 cell CPT	PLK1 PBD inh	KAT2A inh	VDR inh	TDP1 inh	DT40 TDP1 no CPT
Cc1cc2c(cc1C)N(C(=O)CSc1nncn1C)C(C)(C)c1ssc(=S)c1-2	29µM	-	-	-	-	?
O=C(COC(=O)Cc1ccc(-c2ccccc2)cc1)NCc1ccccc1	?	27µM	-	?	-	-
CCC1CCCCN1C(=O)CSc1nnc(-c2ccc(Cl)cc2)o1 (configuration not stated)	21µM	-	-	-	-	16µM
OCC[C@H]1C[C@@H](O)[C@H](O)[C@]2(OCc3ccccc32)O1	-	-	-	-	-	-
O=C(CC1(O)C(=O)N(Cc2ccc3c(c2)OCO3)c2ccccc21)c1ccccc1 (configuration not stated)	3.66µM	-	-	-	-	5.8µM
COC(=O)C1CSC(C(=O)OC)N1C(=O)CN1CCN(c2ccccc2)CC1 (configuration not stated)	-	-	-	-	-	-
O=C(NCCCN1CCOCC1)c1cnn(-c2ncc3c(n2)-c2ccccc2CC3)c1C1CC1	-[9.04 µM]	.	.	.	.	-
CCOC(=O)c1c(C)[nH]c(C)c1S(=O)(=O)N(C)CC(=O)N1CCN(c2ccc(Cl)cc2)CC1	15µM	.	-	-	-	?
COc1ccc(-c2cc(=Nc3c(C)n(C)n(-c4ccccc4)c3=O)c3ccccc3o2)cc1	?	-	-	-	-	21µM
CC(C)(C)OC(=O)N[C@H](/C=C/c1ccccc1)C(=O)OC(C)(C)C	?	-	-	-	-	?
CCC1NC(=O)c2cc3ccccc3cc2-n2c1nc1cc(OC)c(OC)cc1c2=O (configuration not stated)	?	-	.	.	.	?
CCn1c(C)cc(/C=C2\NC(=O)N(Cc3ccc(Cl)cc3)C2=O)c1C	-	-	-	-	-	?
CCN(CC)CCOc1ccc(/C(=C(\Cl)c2ccccc2)c2ccccc2)cc1	?	-	-	-	-	14.6µM!
O=C(O)CN1C(=O)/C(=C/c2ccc(-c3cccc(Cl)c3)o2)SC1=S	.	.	.	.	-	.
CC(C)CNC(=S)N1CCC(C(=O)c2ccc3c(c2)OCCO3)CC1	?	-	-	-	-	23µM
Cc1cnc(C)c(-c2cccc3c2OC(CNC(=O)c2cc(C)on2)C3)n1 (configuration not stated)	-[9.04 µM]	.	.	.	.	-
CN(C)CCNc1ncnc2c1ncn2[C@H]1CN(Cc2ccccc2)C[C@@H](CO)O1	?	-	.	.	.	-
Cc1ccc(-n2nnnc2CNC(=O)c2ccc(F)cc2)cc1C	-	.	-	-	-	-
CCCCN(CCCC)CCCNC(=O)c1ccc2nc(N3CCCCC3)sc2c1	?	.	-	-	-	23.1µM
O=C(Nc1ccc(CN2CCOCC2)cc1)c1ccc(Br)o1	-	-	-	-	.	-
COc1ccc(C(=O)Nc2nc(CC(=O)NCCc3ccccc3)cs2)cc1	?	-	-	-	-	?
CCCc1nc(SCC(=O)NCC2CCCO2)c2c(=O)n(C)c(=O)n(C)c2n1 (configuration not stated)	-	-	-	-	-	-
